Measured values from PubChem BioAssay (NCATS).
Records with an inconclusive call do not appear. Active and inactive are the calls of the source. Calls follow the shape of the dose curve; as a rule, active = well fitted curve in the direction sought with a large enough effect; inconclusive = small, poorly fitted or top-dose-only effect, or another doubt; inactive = no such curve, though single readings can be large; an effect the other way counts as inactive or inconclusive.

Key:
[1] = test system: MCC-26; assay: qHTS assay to identify novel small-molecules to repurpose for Merkel cell carcinoma treatment (AID 1296009); details: MCC and control cell lines, CellTiter-Glo viability, 72 h; series mostly up to 46 µM; also: nearly all actives have a fitted effect of over 60% in size
Method in brief: (§1)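 qHTS format: cells treated with library compounds in DMSO across 8 (NPC) or 11 (MIPE) concentrations. Readout after 72 hr at 37 degree celsius was CellTiter-Glo luminescence.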

[2] = test system: MKL-1; assay: as above; details: MCC and control cell lines, CellTiter-Glo viability, 72 h; series mostly up to 46 µM
Method in brief: as §1

[3] = test system: UISO; assay: as above; details: MCC and control cell lines, CellTiter-Glo viability, 72 h; series mostly up to 46 µM
Method in brief: as §1

[4] = test system: WaGa; assay: as above; details: MCC and control cell lines, CellTiter-Glo viability, 72 h; series mostly up to 46 µM
Method in brief: as §1

[5] = test system: MKL-2; assay: as above; details: MCC and control cell lines, CellTiter-Glo viability, 72 h; series mostly up to 46 µM
Method in brief: as §1

[6] = test system: C33A; assay: Primary qHTS to identify gynecologic anti-cancer compounds using libraries of approved drugs and bioactive compounds (AID 1345084); details: Gynecologic cancer cell panel viability, ATPlite luminescence, 48 h; series mostly up to 57.5 µM; also: nearly all actives have a fitted effect of over 55% in size
Method in brief: (§2)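 Luminescence from the ATPlite ATP-monitoring reagent indicates viable cell number; lower signal means cytotoxicity. Cells received compound 16 h after seeding and were exposed for 48 h across five concentrations.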

[7] = test system: CAOV3; assay: as above; details: Gynecologic cancer cell panel viability, ATPlite luminescence, 48 h; series mostly up to 57.5 µM
Method in brief: as §2

[8] = test system: CASKI; assay: as above; details: Gynecologic cancer cell panel viability, ATPlite luminescence, 48 h; series mostly up to 57.5 µM
Method in brief: as §2

[9] = test system: Es-2; assay: as above; details: Gynecologic cancer cell panel viability, ATPlite luminescence, 48 h; series mostly up to 57.5 µM
Method in brief: as §2

[10] = test system: NIH3T3; assay: qHTS assay to identify novel small-molecules to repurpose for Merkel cell carcinoma treatment (AID 1296009); details: MCC and control cell lines, CellTiter-Glo viability, 72 h; series mostly up to 44.8 µM; also: nearly all actives have a fitted effect of over 60% in size
Method in brief: as §1
% is scaled to controls: 0 for no effect and ±100 for the full control effect; potency is read from the fitted curve at half-maximal effect.

COc1cc([C@H]2Oc3cc([C@H]4Oc5cc(O)cc(O)c5C(=O)[C@H]4O)ccc3O[C@H]2CO)ccc1O
inactive: Potency [1] | Potency [2] | Potency [3] | Potency [4]

O=C(CO)N1CCC(c2[nH]nc(-c3ccc(Cl)cc3)c2-c2ccncn2)CC1
inactive: Potency [1] | Potency [2] | Potency [5] | Potency [6] | Potency [7] | Potency [8] | Potency [9]

C[C@@H](O)[C@H]1C(=O)N2C(C(=O)OCOC(=O)C(C)(C)C)=C(SC3CN(C4=NCCS4)C3)[C@H](C)[C@H]12
inactive: Potency [1] | Potency [2] | Potency [10] | Potency [3] | Potency [4]

CCCCCCCCCCCCCCCC(=O)O[C@H]1[C@@H](O)[C@@H](O)[C@@H]([C@H](NC(=O)[C@@H]2C[C@@H](CCC)CN2C)[C@H](C)Cl)O[C@@H]1SC
inactive: Potency [1] | Potency [2] | Potency [10] | Potency [3] | Potency [4]

C[C@]12CC[C@@H]3c4ccc(O)cc4CC[C@H]3[C@H]1[C@@H](O)[C@@H](O)[C@H]2O
inactive: Potency [1] | Potency [2] | Potency [10] | Potency [3] | Potency [4]

OC(c1cc(C(F)(F)F)nc2c(C(F)(F)F)cccc12)C1CCCCN1 (stereo unspecified)
inactive: Potency [1] | Potency [2] | Potency [3] | Potency [4]

N=C1SC(=Cc2ccc(-c3ccc4c(c3)C(=O)NC4=O)o2)C(=O)N1c1ccc(Br)cc1
inactive: Potency [1] | Potency [2] | Potency [3] | Potency [4]

C=C1c2cccc(O)c2C(O)=C2C(=O)[C@@]3(O)C(O)=C(C(N)=O)C(=O)[C@@H](N(C)C)[C@@H]3[C@@H](O)[C@H]12
inactive: Potency [1] | Potency [2] | Potency [3] | Potency [4]

Nc1[nH]nc2nnc(-c3c(-c4ccccc4)nn4ccccc34)cc12
inactive: Potency [1] | Potency [2] | Potency [10] | Potency [3] | Potency [6] | Potency [8] | Potency [9]
active: Potency [4] 1.05 µM

CO[C@H]1O[C@@H]2O[C@@]3(C)CC[C@@H]4[C@@H](C)CC[C@@H]([C@H]1C)[C@@]24OO3
inactive: Potency [1] | Potency [2] | Potency [10]
active: Potency [4] 20.9 µM

CNC(=O)c1ccc2c(C(=Nc3cccc(CN(C)C)c3)c3ccccc3)c(O)[nH]c2c1
inactive: Potency [1] | Potency [2] | Potency [3] | Potency [4] | Potency [6] | Potency [8] | Potency [9]

CCC(=O)NCC[C@@H]1CCc2ccc3c(c21)CCO3
inactive: Potency [1] | Potency [2] | Potency [10] | Potency [3] | Potency [4]

O=C(c1ccc(F)c(F)c1Nc1ccc(I)cc1F)N1CC(O)([C@H]2CCCCN2)C1
inactive: Potency [1] | Potency [2] | Potency [3] | Potency [4]

COc1ccnc(CS(=O)c2nc3ccc(OC(F)F)cc3[nH]2)c1OC (stereo unspecified)
inactive: Potency [1] | Potency [2] | Potency [10] | Potency [3] | Potency [4] | Potency [6] | Potency [7] | Potency [8] | Potency [9]

CN(C(Cc1ccc(OS(=O)(=O)c2cccc3cnccc23)cc1)C(=O)N1CCN(c2ccccc2)CC1)S(=O)(=O)c1cccc2cnccc12 (stereo unspecified)
active: Potency [3] 7.43 µM
inactive: Potency [1] | Potency [2]

CC(=O)O[C@]1(C(C)=O)CC[C@H]2[C@@H]3C=C(Cl)C4=CC(=O)[C@@H]5C[C@H]5[C@]4(C)[C@@H]3CC[C@@]21C
inactive: Potency [1] | Potency [2] | Potency [10] | Potency [4]

CCCC1OC2C[C@@H]3[C@H]4CCC5=CC(=O)C=C[C@]5(C)[C@H]4C(O)C[C@]3(C)[C@]2(C(=O)CO)O1 (stereo partly specified)
inactive: Potency [1] | Potency [2] | Potency [3] | Potency [4]

CCNC(=O)CCCC=CC[C@@H]1[C@H](C=CC(O)CCc2ccccc2)[C@@H](O)C[C@@H]1O (stereo partly specified)
inactive: Potency [1] | Potency [2] | Potency [3] | Potency [4]

CCC(=O)OCC(=O)[C@@]1(OC(=O)CC)[C@@H](C)C[C@@H]2[C@H]3CCC4=CC(=O)C=C[C@]4(C)[C@@]3(F)[C@@H](O)C[C@@]21C
inactive: Potency [1] | Potency [2] | Potency [3] | Potency [4]

CCN1CCC(n2cc(CNc3cc(Cl)c4ncc(C#N)c(Nc5ccc(F)c(Cl)c5)c4c3)nn2)CC1
inactive: Potency [1] | Potency [2] | Potency [10] | Potency [4] | Potency [6] | Potency [8] | Potency [9]

Cc1cnc(CNC(=O)c2c(=O)c3ccc(N4CCCN(C)CC4)nc3n3c2sc2ccccc23)cn1
inactive: Potency [1] | Potency [2] | Potency [5] | activity change, negative = cytotoxicity [6] -22% [at 11.6 µM] | activity change, negative = cytotoxicity [7] -1.16% [at 11.6 µM] | activity change, negative = cytotoxicity [8] -0.786% [at 11.6 µM] | activity change, negative = cytotoxicity [9] -19% [at 11.6 µM]

Cc1nn(Cc2ccccc2Cl)c(C)c1CN(C)CC(O)COc1ccc(Cl)cc1 (stereo unspecified)
inactive: Potency [1] | Potency [2] | Potency [4]

CN(C)c1ccc(-c2nc3ncc(Cl)c(N4CCN(CC(=O)Nc5nccs5)CC4)c3[nH]2)cc1
inactive: Potency [1] | Potency [2] | Potency [3] | Potency [4] | Potency [6] | Potency [7] | Potency [8] | Potency [9]

O=C(O)CCNc1cc(N2CCc3ccccc3CC2)nc(-c2ccccn2)n1
inactive: Potency [1] | Potency [2] | Potency [6] | Potency [7] | Potency [8] | Potency [9]
active: Potency [3] 14.8 µM

Cc1c(C(=O)Nc2ccc(N3C[C@@H](C)O[C@@H](C)C3)nc2)cccc1-c1ccc(OC(F)(F)F)cc1
inactive: Potency [1] | Potency [2] | Potency [5] | Potency [4] | Potency [6] | Potency [7] | Potency [8] | Potency [9]

O=C(CC12CC3CC(CC(C3)C1)C2)Nc1cccc2nc(NCCNCCO)ccc12
inactive: Potency [1] | Potency [2] | Potency [10] | Potency [3] | Potency [4] | Potency [6] | Potency [8] | Potency [9]

NC(N)=Nc1nc(CSCCC(N)=NS(N)(=O)=O)cs1
inactive: Potency [1] | Potency [2] | Potency [10] | Potency [3]

NC(=O)c1noc([C@H](CCCC2CCCCC2)CC(=O)NO)n1
inactive: Potency [1] | Potency [6] | Potency [8] | Potency [9]
active: Potency [2] 16.6 µM | Potency [3] 14.8 µM

O=c1[nH]nc(OCCCc2ccc(Cl)cc2)c(NCc2cccnc2)c1Br
inactive: Potency [1] | Potency [9]
active: Potency [2] 23.5 µM | Potency [5] 14.8 µM

NC1(C(=O)N[C@@H](CCO)c2ccc(Cl)cc2)CCN(c2ncnc3[nH]ccc23)CC1
active: Potency [6] 2.51 µM
inactive: Potency [1] | Potency [2] | Potency [10] | Potency [9]

CN(C)N=Nc1nc[nH]c1C(N)=O
inactive: Potency [1] | Potency [2] | Potency [3]

CC1C(=O)OC2C(O)C34C5CC(C(C)(C)C)C36C(OC(=O)C6O)OC4(C(=O)O5)C12O (stereo unspecified)
inactive: Potency [1] | Potency [2] | Potency [3]

CN[C@@H]1[C@@H](O)[C@@H](O[C@@H]2[C@@H](O)[C@H](O[C@H]3O[C@H](CN)[C@@H](O)[C@H](O)[C@@H]3O)[C@@H](N)C[C@@H]2NC(=O)[C@@H](O)CN)OC[C@]1(C)O
inactive: Potency [1] | Potency [2] | Potency [10] | Potency [3] | Potency [4]

O=C1NC(=O)C(=Cc2ccc(-c3ccc(F)cc3O)o2)S1
inactive: Potency [1] | Potency [2] | Potency [3]

COc1ccc(-c2cc3nccn3c(Nc3ncccc3C(N)=O)n2)cc1OC
inactive: Potency [1] | Potency [2] | Potency [5] | Potency [4] | Potency [6] | Potency [8] | Potency [9]

CN(C)S(=O)(=O)c1ccc2c(c1)C(=Cc1cc3c([nH]1)CCCC3)C(=O)N2
inactive: Potency [1] | Potency [5] | Potency [3] | Potency [4]

CCOC(=O)[C@@H](N)CCC(=O)N[C@@H](CSCc1ccccc1)C(=O)N[C@@H](C(=O)OCC)c1ccccc1
inactive: Potency [1] | Potency [3] | Potency [4]

Cc1csc(-c2nnc(Nc3ccc(Oc4ncccc4-c4ccnc(N)n4)cc3)c3ccccc23)c1
active: Potency [4] 0.0118 µM
inactive: Potency [1] | Potency [3] | Potency [6] | Potency [8]

CCN(CCO)CCCOc1ccc2c(Nc3cc(CC(=O)Nc4cccc(F)c4)[nH]n3)ncnc2c1
inactive: Potency [1] | Potency [3] | Potency [6] | Potency [7] | Potency [9]

COc1cc2c(cc1Cc1cccc(Cl)c1F)c(=O)c(C(=O)O)cn2[C@H](CO)C(C)C
inactive: Potency [1]
active: Potency [5] 18.7 µM

CC(C)CN(C[C@@H](O)[C@H](Cc1ccccc1)NC(=O)O[C@H]1CO[C@H]2OCC[C@H]21)S(=O)(=O)c1ccc(N)cc1
inactive: Potency [1] | Potency [10] | Potency [3]

CC(C)CNc1ccnc(NCc2csc(-c3ccccc3)n2)n1
active: Potency [5] 16.6 µM | Potency [3] 13.2 µM | Potency [9] 22.4 µM
inactive: Potency [1]

CCCCCCOC(=O)N=C(N)c1ccc(NCc2nc3cc(C(=O)N(CCC(=O)OCC)c4ccccn4)ccc3n2C)cc1
inactive: Potency [1] | Potency [5] | Potency [3] | Potency [4]

NCc1c[nH]c(=S)n1[C@H]1CCc2c(F)cc(F)cc2C1
inactive: Potency [1]
active: Potency [5] 20.9 µM

Cc1ccc(S(=O)(=O)OCC(=O)Nc2ccc(C(=O)O)c(O)c2)cc1
inactive: Potency [1] | Potency [5] | Potency [3]

CCc1cccc(CC)c1NC(=O)N1Cc2[nH]nc(NC(=O)c3ccc(N4CCN(C)CC4)cc3)c2C1
inactive: Potency [5] | Potency [3] | Potency [6] | Potency [9]
active: Potency [1] 20.9 µM

COc1ccc(-c2nc3ccc(C4=NNC(=O)CC4C)cc3[nH]2)cc1 (stereo unspecified)
inactive: Potency [1] | Potency [6] | Potency [9]

Cc1ccccc1C(=O)c1ccc(Nc2ccc(Br)cc2N)cc1Cl
inactive: Potency [1] | Potency [2] | Potency [7] | Potency [9]

COc1cc(CNC(=O)CCCCC=CC(C)C)ccc1O
inactive: Potency [1] | Potency [2] | Potency [4]

CN1CCc2c(n(Cc3ccc(C(=O)NO)cc3)c3ccccc23)C1
active: Potency [5] 14.8 µM | Potency [4] 18.7 µM
inactive: Potency [1] | Potency [3] | Potency [6] | Potency [7] | Potency [8]

Nc1nc(Cl)nc2c1ncn2[C@@H]1O[C@H](CO)[C@@H](O)[C@H]1F
inactive: Potency [4]
active: Potency [1] 0.59 µM | Potency [2] 0.0132 µM

NC[C@H]1O[C@H](O[C@@H]2[C@@H](O)[C@@H](O[C@H]3O[C@H](CO)[C@@H](O)[C@H](N)[C@@H]3O)[C@H](N)C[C@@H]2N)[C@H](O)[C@@H](O)[C@H]1O
inactive: Potency [1] | Potency [5] | Potency [3] | Potency [4]

Cc1ccc2c(c1)C(=O)[C@]1(O)CCN(c3ccccc3)C1=N2
inactive: Potency [1] | Potency [5] | Potency [3] | Potency [6] | Potency [7] | Potency [8] | Potency [9]

CC[C@H](NC(=O)[C@H](C)NC)C(=O)N1C[C@@H](O)C[C@H]1Cc1c(-c2[nH]c3cc(F)ccc3c2C[C@H]2C[C@H](O)CN2C(=O)[C@H](CC)NC(=O)[C@H](C)NC)[nH]c2cc(F)ccc12
inactive: Potency [1] | Potency [10] | Potency [3]
